# Assay results reported in PubChem BioAssay (Tox21).
# Activity calls are given as the source filed them. Calls come from the whole dose curve; as a rule, active = well fitted curve in the direction sought with a large enough effect in the repeat runs; inconclusive = weak or mixed curves; inactive = flat fitted curve, though single readings scatter.
# Test: qHTS assay to test for compound auto fluorescence at 460 nm (blue) in HEK293 cell free culture (AID 720681)
# Conditions: cell-free medium, autofluorescence 405/460 nm (blue); series mostly up to 91.3 µM; fluorescence, % of fluorescent control: at the top concentration
# Source text: U.S. Tox21 Program National Center for Advancing Translational Sciences [NCATS] NIH Chemical Genomics Center [NCGC] U.S. Environmental Protection Agency [EPA] National Institutes of Environmental Health Sciences [NIEHS] National Toxicology Program [NTP] U.S. Food and Drug Administration [FDA] Tox21 Assay Overview: Compound auto fluorescence often interferes with screening of the compound library against various biological targets and signaling pathways. Some of these compounds may have fluorophoric properties. Such properties may interfere with the assay outputs resulting in false positives and/or negatives. To decrease such complications and ensure the compound activities are relevant in terms of biological response, the Tox21 10K compound library was screened for auto fluorescence. From the fluorophores used as reporter signals in our screening assays, the auto fluorescence equivalencies of compounds against three fluorophores have been evaluated: Triamterene, Fluorescein and Rose Bengal sodium for blue, green and red fluorescence, respectively. The fluorescence intensities were measured using Excitation/Emission wavelengths at 405/460nm, 485/535nm and 540/590nm for blue, green and red labels, respectively. This assay includes the blue fluorescence data.
# Tox21 Assay Protocol Summary: 5 uL of culture medium (DMEM containing 10% FBS) per well was dispensed into black wall/clear bottom 1536-well plates using a Multidrop Combi Dispenser (ThermoFisher Scientific, Waltham, MA). After 23 nL compound or DMSO vehicle was transferred into assay plate by a pintool work station (Kalypsys, San Diego, CA), fluorescence intensities in the assay plates were measured by an Envision (PerkinElmer, Shelton, CT) plate reader using three labels for measuring blue, green and red fluorescence at […] 460, 535 and 590nm respectively.
# % is set by controls: 0 for no effect and ±100 for the full control effect.
Compound,"fluorescence, % of fluorescent control",outcome
Nc1ccc([N+](=O)[O-])cc1[N+](=O)[O-],-0.431% (inactive),–
O=C(N[C@H](c1ccccc1)[C@@H]1CN2CCC1CC2)c1c(Cl)ccc(C(F)(F)F)c1Cl,0.11% [at 95.7 µM] (inactive),–
C=CCN1CC[C@]23c4c5ccc(O)c4O[C@H]2C(=O)CC[C@@]3(O)[C@H]1C5,–,inactive
CCc1ccc(C(=O)NN(C(=O)c2cc(C)cc(C)c2)C(C)(C)C)cc1,-0.275% (inactive),–
CCOC(=O)[C@]1(c2ccccc2)Oc2ccccc2[C@@H]1N,0.0093% (inactive),–
CCOC(=O)C(Cl)C(C)=O (stereo not given),-0.0211% [at 95.7 µM] (inactive),–
N#CCc1ccccc1,-0.0356% [at 95.7 µM] (inactive),–
CC(Cl)C(C)Cl (stereo not given),-0.0491% (inactive),–
CC(C)(OO)c1ccccc1,0.401% (inactive),–
Cc1ccc2ccccc2c1,0.165% (inactive),–
BrCC(Br)C1CCC(Br)C(Br)C1 (stereo not given),0.0078% (inactive),–
CCOP(=O)(OCC)SCCSCC,0.223% (inactive),–
CO/C=C(/C(=O)OC)c1ccccc1COc1cccc(C(F)(F)F)n1,0.0455% (inactive),–
O=S1(=O)OC(c2cc(Br)c(O)c(Br)c2)(c2cc(Br)c(O)c(Br)c2)c2ccccc21,-0.47% (inactive),–
Brc1ccc(Oc2ccccc2)cc1,–,inactive
C=CCOC(C)=O,-0.0597% (inactive),–
CCOS(C)(=O)=O,-0.338% [at 95.7 µM] (inactive),–
Oc1ccc(Cl)c(Cl)c1Cl,-0.0092% [at 95.7 µM] (inactive),–
O=S1OC[C@@H]2[C@H](CO1)[C@]1(Cl)C(Cl)=C(Cl)[C@@]2(Cl)C1(Cl)Cl (stereo not given in full),-0.0323% (inactive),–
C[C@H]1CNCCc2ccc(Cl)cc21,0.0376% [at 46 µM] (inactive),–

Compound,"fluorescence, % of fluorescent control",outcome
O=C(Nc1ccccc1)Nc1cnns1,-0.153% (inactive),–
CC1C(=O)C[C@]2(C(C)C)C[C@H]12 (stereo not given in full),0.0656% (inactive),–
O=C1NCN(c2ccccc2)C12CCN(CCCOc1ccc(F)cc1)CC2,0.0167% [at 46 µM] (inactive),–
ClC=C(Cl)Cl,–,inactive
C=CC(=O)NCNC(=O)C=C,-0.12% (inactive),–
CC(c1ccc(O)cc1)(c1ccc(O)cc1)c1ccc(O)cc1,-0.054% (inactive),–
C(=NC1CCCCC1)=NC1CCCCC1,–,inactive
Brc1ccccc1,0.0649% (inactive),–
COc1cc(Cl)c(OC)cc1Cl,-0.257% (inactive),–
CC(=O)C(C)(C)C,-0.244% [at 95.7 µM] (inactive),–
Cc1c(F)c(F)c(COC(=O)C2C(/C=C(\Cl)C(F)(F)F)C2(C)C)c(F)c1F (stereo not given),-0.032% (inactive),–
CCCCN(N=O)C(=N)N[N+](=O)[O-],0.132% [at 95.7 µM] (inactive),–
COP(=S)(Oc1cc(Cl)c(Br)cc1Cl)c1ccccc1 (stereo not given),-0.0222% (inactive),–
Cn1sc(Cl)cc1=O,–,inactive
C=CCCl,0.199% [at 95.7 µM] (inactive),–
NNC(=O)c1cccnc1,0.564% (inactive),–
C#CCOC(C(=O)OCCN(C)C)(c1ccccc1)c1ccccc1,-0.117% [at 46 µM] (inactive),–
CCCCCC[N+](=O)[O-],-0.204% (inactive),–
CN1C(=O)NC(=O)C(C)(C2=CCCCC2)C1=O (stereo not given),–,inactive
O=C(NCc1cccnc1)Nc1ccc([N+](=O)[O-])cc1,-0.0526% (inactive),–
